Where “and” joins values, the source holds several entries; their conditions need not be identical. Identical values can stand only once. The source holds several records for some structures; these can differ, active in one and inactive in another. Calls of active or inactive are those of the source. Rule for the calls: active = hit-call score of the fitted dose curve at least 0.9, where 1 is the maximum; inactive = score below 0.9.
What follows are compounds tested on Vascular cell adhesion molecule 1 (VCAM1), VCAM1 (gene 7412) (assay: BSK_hDFCGF_VCAM1: BioMAP Diversity Plus: hDFCGF Assay for Vascular cell adhesion molecule 1 (VCAM1) Biomarker Activity (AID 2283065)). Conditions: primary human foreskin fibroblasts; actives raise or lower the signal.
Procedure: BSK_hDFCGF is a cell-based, multiplexed-readout assay that uses foreskin fibroblast, a human skin primary cell, with measurements taken at 24 hours after chemical dosing in a 96-well plate.BSK_hDFCGF_VCAM1 is an assay component measured in the BSK_hDFCGF assay. It measures VCAM-1 antibody related to regulation of gene expression using ELISA technology.Data from the assay component BSK_hDFCGF_VCAM1 was analyzed into 1 assay endpoint. This assay endpoint, BSK_hDFCGF_VCAM1, was analyzed with bidirectional fitting relative to DMSO as the negative control and baseline of activity. Using a type of binding reporter, gain or loss-of-signal activity can be used to understand changes in the signaling as they relate to the gene VCAM1. Furthermore, this assay endpoint can be referred to as a primary readout, because this assay has produced multiple assay endpoints where this one serves a signaling function. To generalize the intended target to other relatable targets, this assay endpoint is annotated to the cell adhesion molecules intended target family, where the subfamily is Immunoglobulin CAM.
The levels of cell surface (or secreted, indicated by the prefix "s") biomarker endpoints were measured by ELISA. Overt cytotoxicity to cells in confluent adherent cultures (all systems other than the BT system) was assessed by measuring total protein levels using sulforhodamine B (SRB) staining in parallel cultures at the time of biomarker measurements, indicated as SRB endpoints. For proliferation assays for adherent cell types, individual cell types are cultured at sub-confluence and relative cell numbers quantified by SRB staining at time points optimized for each system (48 h: 3C and CASM3C systems; 72 h: BT and HDF3CGF systems; 96 h: SAg system). SRB was performed by staining cells with 0.1% SRB after fixation with 10% TCA and reading wells at 560 nm.Viability and proliferation of PBMC (T cells) was quantified by Alamar Blue reduction for the SAg and BT systems. For PBMC viability (referred to as PBMC Cytotoxicity within the assay endpoint names), cells were plated (75,000/well in a 96-well plate) and then chemical samples added for 1 h before addition of activators, SEB and TSST-1 (20 ng/mL final concentration each). Cells were incubated for 90 h. Then, Alamar Blue (20 uL/well) (Invitrogen, Cat DAL1100) was added for 6 h, and the plates were read with a fluorescence microplate reader at 546/580 nm (excitation/emission). For PBMC proliferation, cells were plated and activated as above but incubated for only 16 h prior to addition of Alamar Blue. Plates were read after 6 h.

Compound | outcome | AC50
CC(C)OC(=O)Nc1cccc(Cl)c1 | inactive | –
COc1cc(OC)nc(NC(=O)NS(=O)(=O)c2cc(NC=O)ccc2C(=O)N(C)C)n1 | inactive | –
O=[N+]([O-])c1c(Cl)c(Cl)c(Cl)c(Cl)c1Cl | – | 20 µM (active)
Cc1cc(C)nc(NC(=O)NS(=O)(=O)c2ccccc2C(=O)OC2COC2)n1 | inactive | –
COP(=S)(OC)Oc1ccc(SC)c(C)c1 | inactive | –
[2H]C1([2H])[n+]2ccccc2-c2cccc[n+]2C1([2H])[2H] | inactive | –
CNC(=O)Oc1ccccc1OC(C)C | inactive | –
COP(=O)(OC)OC=C(Cl)Cl | inactive | –
O=C(O)COc1ccc(Cl)cc1Cl | inactive | –
CCOC1Oc2ccc(OS(C)(=O)=O)cc2C1(C)C (stereo not given) | inactive | –
O=S(=O)(O)C(F)(F)C(F)(F)C(F)(F)C(F)(F)C(F)(F)C(F)(F)C(F)(F)C(F)(F)F | inactive | 20 µM (active) and 29.6 µM (active) and 30 µM (active)
CNC(=O)CSP(=S)(OC)OC | inactive | –
CCc1ccc(C(=O)NN(C(=O)c2cc(C)cc(C)c2)C(C)(C)C)cc1 | inactive | –
Oc1cc(Cl)ccc1Oc1ccc(Cl)cc1Cl | – | 8.72 µM (active) [middle of 4 runs]
OCCOc1ccccc1 | inactive | –
ClC1C(Cl)C(Cl)C(Cl)C(Cl)C1Cl (stereo not given) | inactive | –
O=S1OCC2C(CO1)C1(Cl)C(Cl)=C(Cl)C2(Cl)C1(Cl)Cl (stereo not given) | – | 33.5 µM (active)
CC(C)(C)C(O)C(Oc1ccc(Cl)cc1)n1cncn1 (stereo not given) | inactive | –
Clc1ccccc1-c1nnc(-c2ccccc2Cl)nn1 | inactive | –
CC(C)N(C(=O)COc1nnc(C(F)(F)F)s1)c1ccc(F)cc1 | – | 8.54 µM (active)

Compound | outcome | AC50
CCOc1nc(NC)nc(NC(=O)NS(=O)(=O)c2ccccc2C(=O)OC)n1 | inactive | –
CNC(=O)Oc1cccc(N=CN(C)C)c1 | – | 8.35 µM (active)
CC(C)(C)C(O)/C(=C\c1ccc(Cl)cc1Cl)n1cncn1 (stereo not given) | – | 31.6 µM (active)
CCN(CC)C(=O)SCc1ccc(Cl)cc1 | inactive | –
CCOCN(C(=O)CCl)c1c(C)cccc1CC | – | 3.54 µM (active)
CC1(c2ccc(Oc3ccccc3)cc2)OC(=O)N(Nc2ccccc2)C1=O (stereo not given) | inactive | –
Cc1[nH]c(=O)n(C(C)(C)C)c(=O)c1Cl | inactive | –
O=C(O)CCCOc1ccc(Cl)cc1Cl | inactive | –
CCCN(CCOc1c(Cl)cc(Cl)cc1Cl)C(=O)n1ccnc1 | inactive | –
CNC(=O)/C=C(\C)OP(=O)(OC)OC | inactive | –
O=[N+]([O-])/N=C1\NCCN1Cc1ccc(Cl)nc1 | inactive | –
CCCN(CCC)c1c([N+](=O)[O-])cc(C(F)(F)F)cc1[N+](=O)[O-] | – | 7.77 µM (active)
C#CCN1C(=O)COc2cc(F)c(N3C(=O)C4=C(CCCC4)C3=O)cc21 | inactive | –
N#Cc1c(Cl)c(Cl)c(Cl)c(C#N)c1Cl | – | 1.08 µM (active)
CC1(C)C(C=C(Cl)Cl)C1C(=O)OC(C#N)c1ccc(F)c(Oc2ccccc2)c1 (stereo not given) | inactive | –
CC[C@H](C)[C@H]1O[C@]2(C=C[C@@H]1C)C[C@@H]1C[C@@H](C/C=C(\C)[C@@H](O[C@H]3C[C@H](OC)[C@@H](O[C@H]4C[C@H](OC)[C@@H](O)[C@H](C)O4)[C@H](C)O3)[C@@H](C)/C=C/C=C3\CO[C@@H]4[C@H](O)C(C)=C[C@@H](C(=O)O1)[C@]34O)O2 (tested in a mixture with another compound) | – | 9.78 µM (active)
N#CN | inactive | –
COC(=O)c1ccccc1CS(=O)(=O)NC(=O)Nc1nc(OC)cc(OC)n1 | inactive | –
COP(=S)(OC)Oc1ccc([N+](=O)[O-])cc1 | inactive | –
